From PubChem BioAssay AID1159580 (chemical genetic matrix, 2015)
Among all 5,500 compounds or so, about 2,000 (36%) were called active. About 18% were inconclusive and are not listed. Rule as the data show it: active = normalized growth mostly below about 0.91 (no sharp cut-off); inconclusive = no clear call, values can overlap the other calls; inactive = mostly above about 0.92. Some of the results follow.

Test: chemical genetic growth profiling, strain panel (AID 1159580);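 also: tested at 20 µM; growth read once vehicle control cultures reached saturation at 30 °C; 1 = growth at the plate median or of vehicle wells; lower values mean less growth of the strain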
Conditions: growth OD
[1] = S. cerevisiae deletion strains, locus YAL013W, strain DEP1, hits give low values
[2] = S. cerevisiae deletion strains, locus YBR229C, strain ROT2, hits give low values
[3] = S. cerevisiae deletion strains, locus YDL101C, strain DUN1, hits give low values
[4] = S. cerevisiae deletion strains, locus YDR150W, strain NUM1, hits give low values
[5] = S. cerevisiae deletion strains, locus YEL061C, strain CIN8, hits give low values
[6] = S. cerevisiae deletion strains, locus YGR078C, strain PAC10, hits give low values
[7] = S. cerevisiae deletion strains, locus YHR030C, strain SLT2, hits give low values
[8] = S. cerevisiae deletion strains, locus YJR043C, strain POL32, hits give low values
[9] = S. cerevisiae deletion strains, locus YJR075W, strain HOC1, hits give low values
[10] = S. cerevisiae deletion strains, locus YKL190W, strain CNB1, hits give low values
[11] = S. cerevisiae deletion strains, locus YLR039C, strain RIC1, hits give low values
[12] = S. cerevisiae deletion strains, locus YLR262C, strain YPT6, hits give low values
[13] = S. cerevisiae deletion strains, locus YMR263W, strain SAP30, hits give low values
[14] = S. cerevisiae deletion strains, locus YNL128W, strain TEP1, hits give low values
[15] = S. cerevisiae deletion strains, locus YNL153C, strain GIM3, hits give low values
[16] = S. cerevisiae deletion strains, locus YNL322C, strain KRE1, hits give low values
[17] = S. cerevisiae deletion strains, locus YOL006C, strain TOP1, hits give low values
[18] = S. cerevisiae deletion strains, locus YPL055C, strain LGE1, hits give low values
[19] = S. cerevisiae deletion strains, locus YPL241C, strain CIN2, hits give low values
[20] = S. cerevisiae strains, strain wild type, hits give low values

Measured: normalized growth

CCOC(=O)c1cnc2n(c1=O)CCS2
inactive: [1] 1.02 | [2] 0.997 | [3] 1.05 | [4] 0.965 | [5] 1.04 | [6] 1.04 | [7] 1.1 | S. cerevisiae deletion strains, locus YHR087W, strain rtc3, hits give low values 1.02 | [8] 0.999 | [9] 1.01 | [10] 0.996 | [11] 0.99 | S. cerevisiae deletion strains, locus YLR058C, strain SHM2 (second series), hits give low values 0.995 | S. cerevisiae deletion strains, locus YLR085C, strain ARP6, hits give low values 1.06 | [12] 0.996 | S. cerevisiae deletion strains, locus YMR219W, strain ESC1, hits give low values 0.999 | [13] 1 | [14] 0.997 | [15] 1.02 | S. cerevisiae deletion strains, locus YNL298W, strain CLA4 (second series), hits give low values 1.03 | [16] 1.01 | S. cerevisiae deletion strains, locus YNR030W, strain Alg12, hits give low values 1.08 | [17] 1.07 | [18] 0.987 | [19] 1.01 | S. cerevisiae deletion strains, locus YPR135W, strain CTF4, hits give low values 1.12 | [20] 0.975
active: S. cerevisiae deletion strains, locus YML094W, strain GIM5, hits give low values 1.13 [resistant]

CCOC(=O)C1=C(O)C(=O)N(Cc2ccccc2)C1
inactive: [1] 1.02 | S. cerevisiae deletion strains, locus YBR021W, strain FUR4, hits give low values 1.02 | [2] 1 | S. cerevisiae deletion strains, locus YCL029C, strain bik1, hits give low values 1.01 | S. cerevisiae deletion strains, locus YDL035C, strain GPR1, hits give low values 1.01 | S. cerevisiae deletion strains, locus YDL074C, strain BRE1, hits give low values 1 | [3] 1.01 | S. cerevisiae deletion strains, locus YDL134C, strain PPH21, hits give low values 1 | S. cerevisiae deletion strains, locus YDL185W, strain tfp1, hits give low values 1.02 | S. cerevisiae deletion strains, locus YDL192W, strain arf1, hits give low values 1.01 | S. cerevisiae deletion strains, locus YDR101C, strain arx1, hits give low values 1 | [4] 1.01 | S. cerevisiae deletion strains, locus YDR162C, strain NBP2, hits give low values 0.995 | S. cerevisiae deletion strains, locus YDR318W, strain mcm21, hits give low values 1.02 | S. cerevisiae deletion strains, locus YDR388W, hits give low values 1 | S. cerevisiae deletion strains, locus YDR502C, strain sam2, hits give low values 0.994 | [5] 1.01 | S. cerevisiae deletion strains, locus YER110C, hits give low values 1.02 | S. cerevisiae deletion strains, locus YER155C, strain BEM2, hits give low values 1 | S. cerevisiae deletion strains, locus YER167W, strain BCK2, hits give low values 1.03 | S. cerevisiae deletion strains, locus YGL078C, strain dbp3, hits give low values 1 | S. cerevisiae deletion strains, locus YGL086W, strain mad1, hits give low values 1.02 | S. cerevisiae deletion strains, locus YGL248W, strain PDE1, hits give low values 1.01 | [6] 1.01 | S. cerevisiae deletion strains, locus YGR135W, strain pre9, hits give low values 0.987 | S. cerevisiae deletion strains, locus YGR229C, strain SMI1, hits give low values 1 | S. cerevisiae deletion strains, locus YGR252W, strain gcn5, hits give low values 1.02 | [7] 1.01 | S. cerevisiae deletion strains, locus YHR079C, strain IRE1 (second series), hits give low values 1.02 | S. cerevisiae deletion strains, locus YHR094C, strain hxt1, hits give low values 1.01 | S. cerevisiae deletion strains, locus YHR129C, strain ARP1, hits give low values 1.02 | S. cerevisiae deletion strains, locus YHR200W, strain rpn10, hits give low values 1.01 | S. cerevisiae deletion strains, locus YIL066C, strain RNR3, hits give low values 1 | S. cerevisiae deletion strains, locus YIL073C, strain SPO22, hits give low values 1.1 | S. cerevisiae deletion strains, locus YIL125W, strain kgd1, hits give low values 1 | S. cerevisiae deletion strains, locus YIR030C, strain dcg1, hits give low values 1.01 | S. cerevisiae deletion strains, locus YJL095W, strain BCK1, hits give low values 1.01 | S. cerevisiae deletion strains, locus YJL134W, strain LCB3, hits give low values 1.01 | S. cerevisiae deletion strains, locus YJL168C, strain set2, hits give low values 1.01 | S. cerevisiae deletion strains, locus YJL187C, strain SWE1 (second series), hits give low values 1.01 | [8] 1.04 | [9] 0.997 | S. cerevisiae deletion strains, locus YKL009W, strain mrt4, hits give low values 1.03 | S. cerevisiae deletion strains, locus YKL068W, hits give low values 1 | S. cerevisiae deletion strains, locus YKL085W, strain MDH1 (second series), hits give low values 1.02 | S. cerevisiae deletion strains, locus YKL085W, strain MDH1, hits give low values 1.02 | [10] 1.01 | S. cerevisiae deletion strains, locus YKR001C, strain vps1, hits give low values 1.01 | [11] 1.05 | S. cerevisiae deletion strains, locus YLR058C, strain SHM2, hits give low values 1.02 | S. cerevisiae deletion strains, locus YLR102C, strain apc9, hits give low values 1.01 | [12] 0.993 | S. cerevisiae deletion strains, locus YLR268W, strain sec22, hits give low values 0.982 | S. cerevisiae deletion strains, locus YLR330W, strain CHS5, hits give low values 1.01 | S. cerevisiae deletion strains, locus YLR342W, strain FKS1 (second series), hits give low values 1.09 | S. cerevisiae deletion strains, locus YLR371W, strain rom2, hits give low values 1.01 | S. cerevisiae deletion strains, locus YLR418C, strain cdc73, hits give low values 0.977 | S. cerevisiae deletion strains, locus YML016C, strain PPZ1, hits give low values 1 | S. cerevisiae deletion strains, locus YML032C, strain rad52, hits give low values 1.03 | S. cerevisiae deletion strains, locus YML124C, strain tub3, hits give low values 1.01 | S. cerevisiae deletion strains, locus YMR078C, strain ctf18, hits give low values 1.02 | S. cerevisiae deletion strains, locus YMR223W, strain ubp8, hits give low values 1.03 | [13] 0.999 | S. cerevisiae deletion strains, locus YMR307W, strain GAS1, hits give low values 1.03 | S. cerevisiae deletion strains, locus YNL067W, strain RPL9B, hits give low values 0.99 | [14] 0.985 | [15] 0.994 | S. cerevisiae deletion strains, locus YNL233W, strain BNI4, hits give low values 1.01 | S. cerevisiae deletion strains, locus YNL250W, strain rad50, hits give low values 1 | S. cerevisiae deletion strains, locus YNL271C, strain bni1, hits give low values 1.01 | S. cerevisiae deletion strains, locus YNL298W, strain CLA4, hits give low values 1 | S. cerevisiae deletion strains, locus YNL307C, strain MCK1, hits give low values 1.02 | [16] 0.996 | S. cerevisiae deletion strains, locus YNR052C, strain pop2, hits give low values 1.02 | [17] 1.01 | S. cerevisiae deletion strains, locus YOL012C, strain htz1 0.868 | S. cerevisiae deletion strains, locus YOL147C, strain pex11, hits give low values 1.01 | S. cerevisiae deletion strains, locus YOR061W, strain CKA2, hits give low values 1.01 | S. cerevisiae deletion strains, locus YOR069W, strain VPS5, hits give low values 1.01 | S. cerevisiae deletion strains, locus YOR136W, strain idh2, hits give low values 1.02 | S. cerevisiae deletion strains, locus YOR144C, strain elg1, hits give low values 1 | S. cerevisiae deletion strains, locus YOR184W, strain ser1, hits give low values 1.04 | S. cerevisiae deletion strains, locus YOR316C, strain cot1, hits give low values 1.01 | [18] 0.969 | [19] 1 | S. cerevisiae deletion strains, locus YPR119W, strain clb2, hits give low values 1 | S. cerevisiae deletion strains, locus YPR141C, strain kar3, hits give low values 1 | S. cerevisiae deletion strains, locus YPR163C, strain tif3, hits give low values 1.01 | S. cerevisiae deletion strains, locus YPR167C, strain met16, hits give low values 1.01 | S. cerevisiae deletion strains, strain wtn01, hits give low values 1 | [20] 1.01
